Hits are enriched below; roughly 1.9% of the tested compounds scored in any of these assays.
CaV13 FRET inh – Primary screen for inhibitors of IQ motif and Ca2+-dependent inactivation inhibitor domain binding in CACNA1D, Förster resonance energy transfer in living cells, …; HEK cells, CFP/YFP FRET ICDI-IQ, plate reader, 10 min; percent FRET-ratio fall versus neutral wells; inhibition, % at 12.3 µM; hit rate 0.098% among 340,000; AID 743397;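 active = mean replicate inhibition of at least 30% and at least 1% of replicates passing that level; inconclusive = only one of the two criteria is met; inactive = neither criterion is met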
N-glyco inh – N-linked glycosylation inhibition. D54 ERlucT glycosylation luciferase reporter, 24 h; percent of 100 nM tunicamycin response. reporter increase, % at 12.5 µM. hit rate 0.23% among 360,000. AID 588692;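 active = mean luciferase reporter signal, scaled so untreated is 0 and the glycosylation-blocking control 100, at or above a set limit in every replicate; inconclusive = mean reaches the limit but not every replicate does; inactive = mean below the limit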;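 also: luciferase carries N-glycosylation sites so blocking glycosylation raises the light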
ATG4B inh – ATG4B (human) cysteine protease inhibition; hit rate 0.51% among 340,000; Q9Y4P1; ATG4B cleavage of LC3-PLA2, NBD-HPC fluorescence, 1 h; inhibition, % at 8.33 µM; in the data active = inhibition above about 40%
Vif inh – inhibitors of HIV Vif. AID 602346. inhibition, % at 7.49 µM. hit rate 0.35% among 340,000. HEK293T cells, Vif self-association by quenched fluorescence, imaging, 24 h; in the data active = inhibition above about 50%, passing the limit was not always enough; inconclusive = no clear call, values can overlap the other calls; inactive = below about 31%
NSD2 inh – blocks human histone methyltransferase NSD2 | hit rate 0.54% among 310,000 | O96028 | inhibition, % at 12.5 µM | AID 743445 | NSD2 peptide methylation, AlphaScreen, 120 min; in the data active = inhibition above about 50%
DSG3 Ab inh – human desmoglein-3 autoantibody binding inhibition. P32926. DSG3-coupled beads, scFv-anti-DSG3-GFP binding, flow cytometry; active compounds read low. binding (percent of control), % at 10 µM. hit rate 0.48% among 310,000. AID 588358;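 active = binding more than 3 SD below its plate's average and above zero; inconclusive = below that plate limit but binding exactly zero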;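 also: hits lower antibody fragment binding to DSG3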
Numbers stand for hits; i = inactive; ? = inconclusive; nt = no result given; + = active, no number.

SMILES | CaV13 FRET inh | N-glyco inh | ATG4B inh | Vif inh | NSD2 inh | DSG3 Ab inh
NC(=S)NC1CC2CC1C1C=CCC21 (stereo not drawn) | i | i | i | i | i | i
COc1cc(/C=N/N(C)C2=NS(=O)(=O)c3ccccc32)cc(OC)c1OC | i | i | i | i | i | i
COc1cc(C(=O)NCC2CCCO2)ccc1OCc1ccc(Cl)cc1Cl (stereo not drawn) | i | i | i | i | i | 81
COc1cc(-c2noc(C)c2/C=C/c2ccc(N)cc2)cc(OC)c1OC | i | 43.4 | i | i | nt | i
Cc1ccc(-c2nn3c(C)nnc3c3ccccc23)cc1S(=O)(=O)N(C)CCO | nt | 27 | i | i | i | i
Cc1nn(CCCC(=O)N2CCc3ccccc3C2)c(=O)c2cc3sccc3n12 | i | i | i | 84.6 | nt | i
CN1CCc2c(sc(NC(=O)c3cc(Cl)sc3Cl)c2C(N)=O)C1 | + | i | i | 161.1 | nt | nt
Cc1ccc(C(=O)N/N=C\c2ccc(-c3ccc(Cl)cc3)o2)cn1 | i | i | i | i | i | 92
COCCNC(=O)/C(C#N)=C/c1c(N2CCN(c3cccc(Cl)c3)CC2)nc2c(C)cccn2c1=O | i | i | i | i | i | i
O=C1[C@H]2CC3C=CC2(O3)[C@@H]2OCCCN12 (stereo partly drawn) | i | i | i | i | nt | i
CCn1c(CC(=O)Nc2ccccc2)nnc1SCC(=O)Nc1nnc(C)s1 | i | i | i | 68 | i | i
Cc1oc(-c2ccc(Cl)cc2)nc1CN1CCC(C(=O)NCc2cccnc2)CC1 | nt | i | i | 86.6 | nt | i
O=C1[C@H]2[C@@H](c3ccc(F)cc3)N3C(=O)N(c4cccc(Br)c4)C(=O)[C@@]3(Cc3ccc(Cl)cc3)[C@H]2C(=O)N1C1CCCCC1 | i | i | i | i | nt | -6.5
COc1ccc(C(=O)Nc2c(Cl)cc(Cl)cc2C(=O)NCc2ccco2)cc1 | i | i | i | i | i | nt
CCOc1ccc(N(CC(=O)NCCSCc2ccco2)S(=O)(=O)c2ccc(C)cc2)cc1 | i | i | i | i | i | 81
COc1ccc(CC(=O)OCC(=O)NCc2ccc(Cl)cc2)cc1 | i | i | i | 80 | i | i
COc1cc(-c2nc3cnccn3c2Nc2ccccc2)ccc1O | i | i | i | i | nt | i
CCC(=O)OC1(C)C(=O)C=C2C=C(c3ccsc3)OC=C2C1=O (stereo not drawn) | nt | i | 82 | i | nt | i
O=C(CCS(=O)(=O)c1ccccc1)Nc1nc(-c2cccs2)cs1 | i | i | i | nt | nt | 69
COc1ccccc1CNC(=O)c1cc(-c2cccnc2)nc2ccccc12 | i | i | i | i | i | nt
O=C(NCc1ccccc1C(F)(F)F)c1cccc2c1C(=O)c1ccc(N3CCCCC3)cc1S2(=O)=O | i | i | i | + | nt | i
COc1ccc(C(C)=O)cc1COc1ccc(Cl)cc1Cl | i | i | i | i | i | 83
CC(C)CSC1=NSC2=NC(=O)/C(=C\c3ccccc3)C(=N)N12 | i | i | i | i | i | i
COc1ccccc1C(=O)COC(=O)C1(C)CC1(Cl)Cl (stereo not drawn) | i | i | i | 71.0 | i | i
C/C(Cl)=C\Cn1c(O)c(N=NC(N)=S)c2cc(Br)ccc21 | i | i | i | i | i | i
SMILES | CaV13 FRET inh | N-glyco inh | ATG4B inh | Vif inh | NSD2 inh | DSG3 Ab inh
CC[C@H](C)/C=C(C)/C=C/c1cc2c(cn1)C(=O)[C@@](C)(OC(C)=O)C(O)=C2Cl | nt | i | nt | i | nt | nt
COc1ccc2c(c1)c(C(=O)O)c(C)n2-c1ccc(Cl)cc1 | i | i | i | nt | i | i
CCNC(=O)c1cc2c(=O)n3cccc(C)c3nc2n(CCc2ccccc2)c1=N | nt | 46.4 | i | nt | i | i
COc1ccc(NS(=O)(=O)c2ccc3oc(SC)nc3c2)cc1 | i | i | i | i | i | i
Cc1ccc(C)c(N2CCN(C(=S)Nc3ccc4nc(N5CCN(C)CC5)cc(C)c4c3)CC2)c1 | i | i | i | i | i | i
CN1CCN(CC(=O)NN(Cc2ccccc2)c2ccccc2)CC1 | i | i | i | i | i | 76.6
CCN(C(=O)COc1ccc(C)cc1OC)c1cccc2ccccc12 | i | i | i | 57 | i | i
CCOC(=O)C1=C(C)NC(C)=C(C(=O)OCC)C1C | i | i | i | i | i | i
O=C(COC(=O)CSc1ccc(Cl)cc1)Nc1ccc2[nH]c(=O)[nH]c2c1 | i | i | i | i | i | 99
COc1ccc2c(c1)[C@H]1[C@H](CO2)[C@H](c2ccccc2)[C@]2(C)C(=O)Nc3cc(OC)c(OC)cc3C(=O)N12 | i | 59.2 | i | i | nt | i
Cc1ccc(S(=O)(=O)NCc2ccc3c(c2)cc(C)n3C)cc1 | i | i | i | nt | nt | 70.8
OCCN=c1cc(-c2ccccc2)oc2ccc(Cl)cc12 | nt | 50 | i | i | i | i
CCOc1cc(/C=N/NC(=O)c2ccc(-c3csc(Nc4ccc(C)cc4)n3)cc2)ccc1OCC(=O)O | i | i | i | i | i | nt
O=C1COc2ccc(C(=O)COC(=O)CCCOc3ccccc3)cc2N1 | i | i | nt | i | i | 82.1
COc1ccc(CCNC(=O)c2ccccc2)cc1 | i | i | i | i | i | 64.8
O=C(COc1ccc(Cl)cc1)NCCNc1ccc([N+](=O)[O-])cc1 | i | i | i | i | i | 72
CCCN(CCC)CCNC(=O)C1CCN(Cc2nc(-c3ccc(Cl)cc3)oc2C)CC1 | i | i | i | i | i | i
O=C(NCCCCc1ccccc1)NC[C@@H]1CC[C@@H](Cc2ccc(-c3ccccc3)cc2)O1 | i | i | i | i | nt | i
COc1cc(OC)c(NC(=O)c2ccoc2C)cc1Cl | i | i | i | i | i | i
O=C1[C@H]2[C@@H](c3ccc(F)cc3)N3C(=O)N(c4cccc(Cl)c4)C(=O)[C@@]3(Cc3ccccc3)[C@H]2C(=O)N1C1CCCCC1 | i | 72 | i | i | nt | i
COCCn1c(=N)c(S(=O)(=O)c2ccc(F)cc2)cc2c(=O)n3ccccc3nc21 | 103.6 | i | i | i | i | nt
CCOC(=O)Nc1c2ccccc2nc2ccccc12 | i | 34 | i | i | i | i
OC1CCN(Cc2cccc3ccccc23)CC1 | i | i | i | i | i | i
O=C(c1cn(Cc2ccccc2)nc1-c1ccccc1)N1CCN(c2ccccn2)CC1 | i | 51 | i | i | i | i
COc1ccc(N/C=C/C(=O)c2cc(OC)c(OC)c(OC)c2)cc1 | i | 38 | i | i | nt | i
COc1ccc(C(=O)CSc2nnc(-c3cc4ccccc4cc3O)n2Cc2ccco2)cc1 | i | 33.1 | i | i | i | i
CC1=CC(=C(C#N)C#N)C=C(C)N1Cc1ccc(Cl)cc1 | i | i | i | i | i | -3.8
COc1ccc(-c2nnc(SCC(=O)N3CCCc4ccccc43)o2)cc1OC | i | i | i | 61 | i | i

Compound activity: PubChem BioAssay, several laboratories
